In the library only some 6.8% were active in any assay of this set; here they are far more common.
Pf Dd2 inh – P. falciparum Dd2 growth inhibition | AID 1159554 | activity change, % at 10 µM | 94,000 tested, 2.3% active | SYBR Green, 72 h; hits give low values; in the data active = activity change below about -80%; inconclusive = no clear call, values can overlap the other calls
C diff growth – C. difficile growth inhibition | Clostridium difficile clinical isolate growth, OD600, 24 h; hits give low values | 86,000 tested, 0.25% active | AID 1259249 | growth activity, negative = inhibition, % at 16 µg/mL (by protocol);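 active = mean growth activity at or below -80% and every replicate also at or below -80%; inconclusive = mean at or below -80% but some replicate above -80%; inactive = mean growth activity above -80%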;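 also: 0% = DMSO wells and -100% = levofloxacin 16 µg/mL wells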
T cruzi growth-1 – blocks T. cruzi growth in NIH3T3 culture. inhibition, % at 8.34 µM. 77,000 tested, 5.9% active. T. cruzi beta-gal in NIH3T3, GalScreen luminescence, 90 h. AID 624255;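 active = mean inhibition above about 93%, with at least 55% of replicates each passing it, limit read from the data, passing the limit was not always enough; inconclusive = only one of those two conditions holds; inactive = neither condition holds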
T cruzi growth-2 – inhibitors of T. cruzi proliferation | shares compounds with T cruzi growth-1 | T. cruzi beta-gal in NIH3T3, GalScreen luminescence, 90 h | inhibition, % at 8.35 µM | 5,600 tested, 72% active;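 active = mean replicate inhibition above about 95% and at least 55% of replicates individually reaching it, limit read from the data; inconclusive = only one of the two criteria is met; inactive = neither criterion is met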
T cruzi growth-3 – Trypanosoma cruzi proliferation inhibition. AID 651740. shares compounds with T cruzi growth-1. inhibition, % at 2.09 µM. 5,600 tested, 21% active. T. cruzi beta-gal in NIH3T3, GalScreen luminescence, 90 h;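 active = mean inhibition above about 95%, with at least 55% of replicates also reaching it, limit read from the data; inconclusive = meets just one of the two conditions; inactive = meets neither condition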;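 also: plate controls were neutral control median for no effect and positive control median for full effect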
NIH3T3 tox – NIH/3T3 (mouse) viability loss; shares compounds with T cruzi growth-1; NIH/3T3 viability, CellTiter-Glo ATP luminescence, 90 h; cytotoxicity (signal decrease), % at 8.35 µM; 5,600 tested, 14% active; AID 651742;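 active = mean signal decrease across replicates above about 35% based on untreated-well scatter, with enough replicates individually passing, limit read from the data; inconclusive = no rule stated though some were filed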;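 also: 0% = median of neutral control wells and 100% = median of positive control wells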
3T3 cytotox 2 – NIH/3T3 (mouse) viability loss; inhibition, % at 24.9 µM; shares compounds with T cruzi growth-1; 5,600 tested, 56% active; AID 651744; NIH/3T3 viability, CellTiter-Glo ATP luminescence, 90 h;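 active = mean loss of cell viability signal at or above a set limit, and enough replicates individually reaching it; inconclusive = meets only the mean limit or only the replicate share; inactive = meets neither condition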;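 also: 0% = median of neutral control wells and 100% = median of positive control wells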
* hit, by the source's call; ? = inconclusive; nt = no result given.

SMILES | Pf Dd2 inh | C diff growth | T cruzi growth-1 | T cruzi growth-2 | T cruzi growth-3 | NIH3T3 tox | 3T3 cytotox 2
C[C@@H]1CN([C@@H](C)CO)C(=O)Cc2cc(NC(=O)CCCN(C)C)ccc2O[C@H]1CN(C)CC1CCCCC1 | -22 | -25 | 19 | nt | nt | nt | nt
COc1ccc(-c2ccc([C@H]3[C@H](C#N)N(C(=O)NC4CCCC4)[C@H]3CO)cc2)cc1 | -35 | 1 | ? | 80 | 28 | 13 | 25
COc1ccccc1CNC(=O)C[C@@H]1C[C@@H]2c3cc(NC(=O)CN(C)C)ccc3O[C@@H]2[C@H](CO)O1 | 7 | nt | 59 | nt | nt | nt | nt
Cc1ccc(S(=O)(=O)N(C)C[C@H]2Oc3cc(C4=CCCC4)ccc3S(=O)(=O)N([C@H](C)CO)C[C@H]2C)cc1 | -22 | 2 | nt | nt | nt | nt | nt
Cc1ccccc1-c1ccccc1[C@@H]1[C@@H](C#N)N(C(=O)c2ccccc2)[C@H]1CO | -9 | -2 | nt | nt | nt | nt | nt
CO[C@H]1CN(C)C(=O)c2ccc(NS(C)(=O)=O)cc2OC[C@@H](C)NC[C@H]1C | 7 | -1 | -18 | nt | nt | nt | nt
COc1ccc(S(=O)(=O)N(C)C[C@H]2OCCCC[C@@H](C)Oc3ccc(NS(=O)(=O)c4ccc(F)cc4)cc3C(=O)N([C@@H](C)CO)C[C@H]2C)cc1 | -51 | 6 | 100* | 99* | 75 | -16 | -15
O=C(Nc1ccccc1F)N1CCCCN2[C@H](CO)[C@H](c3ccc(C#Cc4ccccc4)cc3)[C@H]2C1 | -69 | 5 | 42 | nt | nt | nt | nt
Cc1noc(C)c1NC(=O)Nc1ccc2c(c1)C(=O)N(C)[C@H]1CC[C@H](CC(=O)N[C@H]3CCN(Cc4ccccc4)C3)O[C@@H]1CO2 | 4 | 5 | -15 | nt | nt | nt | nt
COCC(=O)Nc1ccc2c(c1)C(=O)N(C)C[C@H](OC)[C@@H](C)CN(CC1CCCCC1)[C@H](C)CO2 | -63 | 1 | -22 | nt | nt | nt | nt
C[C@@H]1CN([C@H](C)CO)S(=O)(=O)c2ccc(-c3ccncc3)cc2O[C@H]1CN(C)C(=O)C1CCC1 | -2 | nt | 103* | 89 | 29 | 18 | 42*
C[C@H](CO)N1C[C@H](C)[C@H](CN(C)Cc2ccc3c(c2)OCO3)OCCCC[C@H](C)Oc2ccc(NC(=O)Nc3ccc(C(F)(F)F)cc3)cc2C1=O | -71 | -57 | ? | 104* | 113* | 124* | 104*
Cc1ccc(S(=O)(=O)N2CC[C@@H]3[C@H]2c2cc(-c4cccc(C#N)c4)ccc2N(C)[C@H]3CO)cc1 | 9 | 9 | ? | 104* | 100* | 44* | 42*
Cc1ccc(S(=O)(=O)N(C)C[C@H]2OCCCC[C@@H](C)Oc3ccc(NS(=O)(=O)c4ccc(Cl)cc4)cc3C(=O)N([C@@H](C)CO)C[C@@H]2C)cc1 | -41 | 8 | 99* | 98* | 119* | -20 | -2
CCC(=O)N1CC(=O)N2[C@H](C1)[C@H](c1ccc(-c3cccc(C(=O)N(C)C)c3)cc1)[C@@H]2CO | -14 | -1 | nt | nt | nt | nt | nt
CC(C)C#Cc1cnc2c(c1)C(=O)N([C@@H](C)CO)C[C@H](C)[C@H](CN(C)C(=O)Nc1ccc(F)cc1)O2 | -34 | 12 | 102* | 46 | 40 | 30 | ?
C[C@H]1CCCCO[C@@H](CN(C)C(=O)c2ccccc2)[C@@H](C)CN([C@@H](C)CO)C(=O)c2cc(NC(=O)Nc3ccc(F)cc3)ccc2O1 | -68 | -13 | ? | 115* | 12 | 3 | 15
O=C(C[C@H]1C[C@H]2c3cc(NC(=O)Nc4ccc(C(F)(F)F)cc4)ccc3O[C@H]2[C@@H](CO)O1)NCc1ccccn1 | 7 | 4 | 0 | nt | nt | nt | nt
COCC(=O)N1CCCCN2[C@H](CO)[C@@H](c3ccc(-c4cccc(C)c4)cc3)[C@H]2C1 | 21 | -11 | 78 | nt | nt | nt | nt
C[C@@H]1CCCCO[C@H](CN(C)S(=O)(=O)c2cccs2)[C@H](C)CN([C@@H](C)CO)C(=O)c2cc(NC(=O)c3ccncc3)ccc2O1 | -30 | nt | nt | nt | nt | nt | nt
C[C@H]1CCCCO[C@H](CN(C)S(C)(=O)=O)[C@@H](C)CN([C@@H](C)CO)C(=O)c2cc(NC(=O)c3ccncc3)ccc2O1 | -12 | 9 | 72 | nt | nt | nt | nt
COc1cccc(-c2ccc([C@@H]3[C@H]4CN(C(=O)NC(C)C)CCCCN4[C@H]3CO)cc2)c1 | 33 | -2 | 75 | nt | nt | nt | nt
O=C(C[C@H]1C=C[C@H](NC(=O)CC2CC2)[C@H](CO)O1)NCc1ccc(-c2ccccc2)cc1 | -1 | nt | 2 | nt | nt | nt | nt
C[C@H](CO)N1C[C@H](C)[C@@H](CN(C)Cc2ccc3c(c2)OCO3)OCCCC[C@H](C)Oc2ccc(NC(=O)Nc3ccc(F)cc3)cc2C1=O | 16 | 0 | 103* | 100* | 81 | 18 | 43*
CC(C)CC#Cc1ccc2c(c1)O[C@H](CN(C)S(=O)(=O)c1ccc(F)cc1)[C@@H](C)CN([C@@H](C)CO)S2(=O)=O | -79 | -1 | nt | nt | nt | nt | nt
SMILES | Pf Dd2 inh | C diff growth | T cruzi growth-1 | T cruzi growth-2 | T cruzi growth-3 | NIH3T3 tox | 3T3 cytotox 2
COc1cccc(S(=O)(=O)N2CC[C@@H]3[C@H](CO)Nc4ccc(C#Cc5cccnc5)cc4[C@@H]32)c1 | -8 | -8 | 110* | 108* | 71 | 29 | 22
COc1ccccc1-c1cn(CC[C@@H]2CC[C@@H](NC(=O)C3CCCC3)[C@H](CO)O2)nn1 | -21 | -6 | nt | nt | nt | nt | nt
C[C@@H]1CN([C@H](C)CO)S(=O)(=O)c2ccc(-c3ccccc3)cc2O[C@H]1CN(C)Cc1ccncc1 | -35 | nt | -22 | nt | nt | nt | nt
CCCNC(=O)Nc1ccc2c(c1)OC[C@H](C)N(C(C)=O)C[C@@H](C)[C@@H](OC)CN(C)C2=O | 7 | 0 | -10 | nt | nt | nt | nt
C[C@@H]1CN([C@H](C)CO)C(=O)c2cc(C#Cc3ccccn3)cnc2O[C@H]1CN(C)Cc1cncnc1 | 10 | 1 | 104* | 107* | 55 | 13 | 18
C[C@H]1CCCCO[C@H](CN(C)Cc2ccccc2)[C@@H](C)CN([C@@H](C)CO)C(=O)c2cc(NC(=O)Nc3ccc(F)cc3)ccc2O1 | -72 | 5 | 75 | nt | nt | nt | nt
O=S(=O)(c1ccc(F)cc1)N1CC[C@@H]2[C@H](CO)Nc3ccc(Br)cc3[C@@H]21 | 25 | -18 | 61 | nt | nt | nt | nt
C[C@H](CO)N1C[C@H](C)[C@@H](CN(C)C(=O)NC2CCCCC2)OCCCC[C@H](C)Oc2ccc(NC(=O)Nc3ccc(F)cc3)cc2C1=O | 3 | -1 | 105* | 103* | 27 | 12 | 24
COc1ccc(-c2ccccc2[C@H]2[C@@H](CO)N(C(=O)C3CCCCC3)[C@H]2C#N)cc1 | 10 | -4 | nt | nt | nt | nt | nt
C[C@@H]1CN([C@@H](C)CO)C(=O)c2cc(NS(=O)(=O)c3ccc(F)cc3)ccc2O[C@@H](C)CCCCO[C@@H]1CN(C)S(=O)(=O)c1ccc(Cl)cc1 | -76 | 6 | ? | 106* | 103* | -23 | ?
CCC(=O)Nc1ccc2c(c1)OC[C@H](C)N(C(=O)CC)C[C@H](C)[C@@H](OC)CN(C)C2=O | -16 | -3 | nt | nt | nt | nt | nt
